Drawing on PubChem BioAssay AID2690 (NMMLSC, 2010), this text covers superoxide response (% of plate mean) for 47 compounds.

In all, about 330,000 compounds went through this assay and about 590 (0.18%) were called active. For the sample, actives were picked, then their nearest neighbours and some compounds at random. Values without a mark were called inactive.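 How the source made its calls: active means superoxide response under a set limit, about three screen SD below normal (cut at about 65% in these data); inactive means the rest.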

This experiment in a line: reduction of superoxide in aged yeast, primary screen, HTS (AID 2690).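 Further: yeast aged for seven days with compound at 30 °C before DHE staining; 100% = average MFI of all compound-treated wells on the plate with controls excluded.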 To be noted: S. cerevisiae aged cells, superoxide DHE fluorescence; at 10 µM; hits give low values.
For the compound `O=C(Nc1cccc(Cl)c1Cl)c1ccccc1NC(=O)C1CC=CCC1C(=O)O` (configuration not stated), the superoxide response (% of plate mean) was 64.3% (active). The value for `O=C(Nc1ccccc1N1CCCC1)c1ccc(F)c(S(=O)(=O)N2CCOCC2)c1` was 85.3%. The value for `CCCCOC(=O)Nc1sc2nc(C)cc(C)c2c1-n1cccc1` was 113%.

Turning to `COc1cc(N2C(=O)c3ccccc3C2=O)c(Cl)cc1C(=O)OCC(=O)N1CCOCC1`, the superoxide response (% of plate mean) was 106%.

Consider `O=C(Oc1c(-c2ccco2)oc2ccccc2c1=O)c1cccnc1`, for which the superoxide response (% of plate mean) is 104%. The value for `O=C(NCCCNC(=O)NC1CCCCC1)NC1CCCCC1` was 106%; that for `COc1ccc([N+](=O)[O-])cc1-c1nc2ccccc2nc1-c1ccccc1` was 99.1%. The value for `COC(=O)c1ccc(S(=O)(=O)c2ccc(C(=O)OC)s2)s1` was 101%.

For the compound `COc1cccc(NC(=O)[C@H](Cc2c[nH]c3ccccc23)NC(=O)[C@@H]2Cc3ccccc3CN2)c1`, the superoxide response (% of plate mean) was 113%. In the case of `CCn1c2ccccc2c2cc(CC(N)=O)ccc21`, the superoxide response (% of plate mean) was 105%. The same measure for `C#CCO[C@@H]1C[C@H](n2cnc3c(=O)[nH]c(NC(=O)C(C)C)nc32)O[C@@H]1CO`: 101%. Regarding `O=C(CCS(=O)(=O)c1ccc2c(c1)NC(=O)CS2)NCc1ccccc1Cl`, the superoxide response (% of plate mean) was 110%. `COc1cc(NS(=O)(=O)c2ccc(NC(=O)CN3C(=O)c4ccccc4C3=O)cc2)ncn1`: the superoxide response (% of plate mean) is 87.5%. The value for `O=C(COC(=O)CCCNC(=O)c1ccc(Cl)cc1)Nc1cc(Cl)ccc1Cl` was 98.1%.

As for `CCNC(=S)Nc1cccc(Cl)c1C`, the superoxide response (% of plate mean) is 97.2%. As for `COc1ccc(-n2nnnc2-c2nc3ccccc3s2)cc1`, the superoxide response (% of plate mean) was 88.6%. Consider `CCOc1ccccc1NC(=O)C12CC3CC(C1)CC(c1ccc(C)cc1)(C3)C2`, for which the superoxide response (% of plate mean) is 95.5%. The value for `Cc1cc(=O)n(C)c(=O)n1CCCNc1ccccc1` was 84.6%. The value for `COc1ccccc1C(=O)Nc1ccnn1C1CCN(Cc2cnn(C)c2)CC1` was 92%. Regarding `O=C1NC(=Nc2ccc(Cl)cc2)SC1Cc1cccc(Cl)c1Cl` (configuration not stated), the superoxide response (% of plate mean) is 121%. The same measure for `Cc1ccc(S(=O)(=O)N(CC(=O)NCc2ccco2)c2ccccc2C)cc1`: 111%. The same measure for `Cc1cc2oc(C(=O)Nc3c(C)n(C)n(-c4ccccc4)c3=O)c(C)c2cc1Cl`: 43% (active).

On to `CCc1noc(C)c1C(=O)Oc1ccc(N(C)S(=O)(=O)c2ccc(C)c(C)c2)cc1`, for which the superoxide response (% of plate mean) was 103%. The same measure for `O=C(NCC1CCN(Cc2ccccc2Cl)CC1)Nc1cccc(Cl)c1`: 103%; for `COc1ccc(-c2nonc2NC(=O)c2oc3ccc(F)cc3c2C)cc1OC`: 80.1%; for `CC(C)(C)NC(=O)COc1ccc(CNc2ccc3[nH]c(=O)[nH]c3c2)cc1`: 60.8% (active). As for `COc1cc(NC(=O)C2=C(C)OCCS2)c(Cl)cc1C(=O)NCCN1CCN(C)CC1`, the superoxide response (% of plate mean) was 99.2%. The value for `CN1CCN(c2cc3c(cc2F)c(=O)c(C(=O)O)cn3CCF)CC1` was 60.4% (active). With `CC(=O)C[C@H](O)CC(=O)[C@@H]1OC(=O)[C@@H](C)C/C=C\Cc2ccccc21`, the superoxide response (% of plate mean) was 89.8%. The same measure for `O=C(CSCc1ccccc1)Nc1ccccc1`: 42.6% (active); for `O=C(OC1CCCCC1=O)c1cccc(S(=O)(=O)NCc2ccccc2)c1` (configuration not stated): 91.2%; for `O=C(Nc1ccc(Br)cn1)c1ccc([N+](=O)[O-])o1`: 118%.

On to `CSCCC(NS(=O)(=O)c1ccccc1F)C(=O)N1CC=C(c2ccccc2)CC1` (configuration not stated), for which the superoxide response (% of plate mean) is 105%. The value for `COc1ccc(-c2nc(CS(=O)CC(=O)N3CCc4ccccc4C3)c(C)o2)cc1` (configuration not stated) was 92.3%; that for `Cc1ccc(C(=O)O)cc1-c1ccc(/C=C2\SC(=O)N(CC(=O)Nc3ccc4c(c3)OCO4)C2=O)o1` was 114%; that for `Cc1ccc(-n2cnc3ncnc(-c4ccccc4)c32)cc1` was 108%. The value for `CC(=O)NC1=NN(C(C)=O)C(C)(c2ccc(Cl)s2)S1` (configuration not stated) was 102%; that for `CN(C)c1ccc(/C=N/NC(=O)C(O)c2ccc(Br)cc2)cc1` (configuration not stated) was 110%; that for `O=S(=O)(NCCCCCCNS(=O)(=O)c1c(F)cccc1F)c1ccc2c(c1)OCCO2` was 104%. The same measure for `CC(C)(C)NC(=O)c1cccc(NC(=O)Cc2ccc(Br)cc2)c1`: 91.5%; for `O=S(=O)(N1CCOCC1)N1CCN(c2ccccc2F)CC1`: 90.5%. For `O=C(NC1CCN(Cc2ccccc2)CC1)c1ccc(Oc2cc(Cl)cc(Cl)c2)o1`, the superoxide response (% of plate mean) was 87.6%. The value for `O=C(NNC(=O)C1C2CCC(C2)C1C(=O)O)c1ccc(Cl)cc1` (configuration not stated) was 97.2%. As for `CCN(CC)c1nc(-c2ccccc2)cc(C(F)(F)F)c1C#N`, the superoxide response (% of plate mean) was 87%. The value for `COc1ccc(CCNC(=O)Cc2ccc(C)cc2)cc1OC` was 102%; that for `O=C(NNC(=O)c1cc(S(=O)(=O)N2CCCCC2)ccc1Cl)c1ccccc1O` was 95.4%; that for `CCN(CC)N=Nc1cccc(NC(C)=O)c1` was 96.8%.
